Most compounds without a hit are left out; they make up all but 11% or so of the library.
Pf growth 96h = P. falciparum growth inhibition at 96 hour, primary screen for plastid delayed-death inhibitors. Potency, µM (series often up to 28.7 µM), hits mostly inhibitors. P. falciparum luciferase reporter growth, 96 h. actives 6.9% (n = 320,000)
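Luminescence readout: decreased luciferase signal marks inhibited growth of reporter-expressing P. falciparum in infected red cells (2% hematocrit, 0.05% parasitemia final), exposed to compound two generations (96 h, 37 C, 5% CO2).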
HCV inh = inhibitors of hepatitis C virus infection; Huh7.5.1 HCVcc-Cre infection, luciferase reporter, 44 h; Potency, µM (titrated, usually from 41.8 µM), actives largely listed as inhibitors; actives 3.4% (n = 340,000)
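Reporter virus HCVcc-Cre (~0.5 moi) infects cells exposed to compound; seeding density 1,000 cells/well with 4 h settling beforehand. Luminescence, 15 sec read, taken 44 h post-infection following a 15 min RT substrate incubation.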
Pf growth 48h = inhibits P. falciparum growth in the first generation, 48 h. P. falciparum luciferase growth in erythrocytes, 48 h. Potency, µM (doses to about 28.7 µM), usual class: inhibitors. actives 5.9% (n = 310,000). AID 504832
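Here the parasites carry a stable luciferase gene and grow inside erythrocytes in Albumax-based RPMI medium with compound for one erythrocytic cycle. Activity is scored as loss of luminescent signal.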
AMA1 RON2 block = inhibitors of Plasmodium falciparum AMA1-RON2 interaction | actives 0.2% (n = 360,000) | AlphaScreen AMA1-biotinylated RON2 peptide binding | Potency, µM (top dose mostly 58.2 µM), most hits filed as inhibitors; note: nearly all actives have a fitted effect of over 45% in size
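AMA1 (3D7) with his tag at 25 nM final met compounds first, then biotinylated RON2 peptide at 25 nM; detection used donor plus acceptor beads, 10 µg/mL apiece, read by AlphaScreen after 30 min at room temperature.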
Hits are given with their value; 0 = inactive; ? = inconclusive; - = not tested or not shown; [ ] = dose if it differs, or a comment. Calls come from the whole dose curve; as a rule, active = well fitted curve in the direction sought with a large enough effect; inconclusive = small, poorly fitted or top-dose-only effect, or another doubt; inactive = no such curve, though single readings can be large; an effect the other way counts as inactive or inconclusive.

SMILES | Pf growth 96h | HCV inh | Pf growth 48h | AMA1 RON2 block
CCOC(=O)C1=C(N)OC(CCl)=C(C#N)C1c1ccsc1 (stereo not drawn) | 0 | 0 | 0 | 0
Cc1ccc(/C=C/C(=O)NC(=S)Nc2ccccc2C(=O)NC2CCCCC2)cc1 | ? | 0 | ? | 0
COc1cc(NC(=O)c2cccs2)c(OC)cc1NC(=O)CCC(=O)Nc1ccc2ncccc2c1 | ? | 0 | ? | 0
Cc1ccc(Cl)cc1NC(=S)Nn1cnnc1 | 2.6µM | 0 | 0 | 0
CC(=O)N1C(C)(C)CC(=NOS(=O)(=O)c2ccccc2)CC1(C)C | 0 | 0 | 0 | 0
C=C1C(=O)O[C@H]2[C@H]1[C@H](OC(=O)CC(=O)O[C@@H]1C[C@@H](C)[C@@H]3C=CC(=O)[C@@]3(C)[C@H]3OC(=O)C(=C)[C@H]13)C[C@@H](C)[C@H]1C=CC(=O)[C@]12C | ? | ? | ? | 0
Cc1sc2ncnc(NCc3ccccc3)c2c1C | ? | 5.62µM | 0 | 0
COC(=O)C1=C(c2ccc(-c3ccccc3)c(F)c2)C[C@@H]2CC[C@H]1N2C(=O)N1CCC(C)CC1 | ? | ? | ? | 0
Cc1cccc(Nc2nnc(SCC3CCCCO3)s2)c1C (stereo not drawn) | 11.7µM | 0 | ? | 0
CC(=O)c1ccc(N2Cc3ccccc3/C2=N\C(=O)Nc2ccc(Cl)cc2)cc1 | 0 | 0 | 0 | 0
O=c1c2ccccc2nc(CSc2nnnn2-c2ccccc2)n1-c1ccccc1Cl | 12µM | ? | ? | 0
COc1ccc(NC(=S)N/N=C/c2cccn2Cc2ccccc2F)cc1 | 0 | 0 | ? | 0
c1ccc(C2=NC(c3ccccc3)N=C(c3ccccc3)N2)cc1 | 0 | 0 | ? | 0
CCCN1C(=O)/C(=C2/C=Cc3ccccc3N2CC)SC1=S | 0 | 0 | ? | 3.2µM
CCN(c1ccccc1)S(=O)(=O)c1cccc(C(=O)NCC(c2ccc(OC)cc2)N2CCCCC2)c1 (stereo not drawn) | - | - | - | 0
CC1CN(C(=O)/C=C/c2ccc([N+](=O)[O-])s2)CC(C)O1 (stereo not drawn) | ? | ? | ? | 0
CCc1nn(CC(=O)NCCCN2CCOCC2)c(=O)c2cc3c(OC)cccc3n12 | - | 0 | - | 0
O=C(CCc1nnc(COc2ccccc2)o1)NCCc1cccs1 | 10µM | 0 | 0 | 0
Cc1cc(=O)oc2c3c(cc(OCC(=O)N[C@@H](Cc4ccccc4)C(=O)O)c12)OC(C)(C)CC3 | ? | 0 | 0 | 0
O=C(COc1ccc(Cl)cc1)Nc1cc(S(=O)(=O)N2CCCCC2)ccc1N1CCCCC1 | 2.3µM | ? | 12µM | 0
C=CCn1c(SCc2c(C)noc2C)nc2ccccc2c1=O | 13µM | 0 | - | 0
COC(=O)[C@@]12CCCN1[C@H](c1ccc(-c3cccc(Cl)c3)cc1)[C@H]1C(=O)N(C)C(=O)[C@H]12 | 13µM | ? | 6.6µM | 0
CCN1CCc2c(C#N)c(NCc3ccccc3)nc(N(CC)CC)c2C1 | 0.93µM | ? | 2.6µM | 0
COc1cccc(N2CCN(C(=O)c3cccn4c(=O)c5c(C)c(C)sc5nc34)CC2)c1 | ? | 0 | 0 | 0
Cn1c(-c2ccccc2O)cc2ccccc21 | 5.22µM | 0 | 3.7µM | 0
SMILES | Pf growth 96h | HCV inh | Pf growth 48h | AMA1 RON2 block
CCCc1nc2oc3c(NCCOCCO)ncnc3c2c2c1COC(C)(C)C2 | 3.7µM | 0 | 0 | 0
CC(C)=CCCC(C)CN1CCC(n2nccc2NC(=O)c2ccc3c(c2)OCO3)CC1 (stereo not drawn) | ? | ? | 10µM | 0
Cc1ccccc1S(=O)(=O)Cc1ccc(C(=O)N2CCN(c3cccc(C)c3C)CC2)o1 | - | 5.01µM | ? | 0
CCN1/C(=C2\C(=O)N(C)C(=S)N2C)C=Cc2ccccc21 | 0 | 0 | ? | ?
CN(C(=O)CSc1nccc(=O)[nH]1)C1CCCCC1 | - | 0 | - | 0
CSCCC(NC(=O)c1ccco1)C(=O)NCCc1ccc(Cl)cc1 (stereo not drawn) | - | 0 | - | 0
NC(=O)CSc1oc(-c2ccco2)nc1S(=O)(=O)c1ccc(F)cc1 | ? | 0 | 0 | 0
O=C(OCC(=O)N(C1CCCCC1)C1CCCCC1)c1ccc(O)cc1 | ? | 0 | 8.3µM | 0
CCCCN(C)c1c(C)nc2ccc(C(=O)Nc3cc(-c4ccccc4)ccc3OC)cn12 | - | - | - | 0
CCn1cc(C2=NOC(C(=O)O)C2)c(C)n1 (stereo not drawn) | 5.86µM | - | 0 | 0
Oc1ccc(Br)cc1/C=N/n1cnc2ccccc21 | 2.3µM | 0 | 3.3µM | 0
COc1cccc(NC(=O)c2oc3ccccc3c2NC(=O)C(C)(C)C)c1 | 0 | 8.9µM | ? | 0
CCC1(c2ccc(F)cc2)NC(=O)N(CC(=O)N2c3ccccc3CC2C)C1=O (stereo not drawn) | ? | 0 | ? | 0
Cc1ccc(NC(=O)C2=C(c3ccccc3)S(=O)(=O)CCS2(=O)=O)cc1 | 0 | 11µM | 0 | 0
COc1ccc(C(=O)Nc2ccc3c(c2)OCCO3)cc1S(=O)(=O)N1CCOCC1 | 10.4µM | ? | ? | 0
Cc1ccc2cc(C(c3nnnn3C3CCCC3)N3CCN(c4ccc(F)cc4)CC3)c(=O)[nH]c2c1 (stereo not drawn) | 0 | 0 | 5.9µM | 0
CCN(CC(=O)Nc1ccc(N2CCOCC2)cc1)C(=O)Cc1ccccc1 | 0 | 0 | 0 | 0
C=CCN(c1ccccc1)S(=O)(=O)c1cccc(C(=O)NCC2CCCO2)c1 (stereo not drawn) | 0 | ? | 0 | 0
O=C(Nc1ccc(S(=O)(=O)N2CCCC2)cc1)C1CCN(S(=O)(=O)c2ccc(F)cc2)CC1 | ? | ? | 13µM | 0
CCC(C)[C@H](N)c1nnc(SCc2cccc(F)c2)o1 (stereo partly drawn) | 0 | 0 | ? | 0
Cc1ccc(S(=O)(=O)NC(C)c2ccccc2)cc1[N+](=O)[O-] (stereo not drawn) | 11.7µM | 0 | 0 | 0
Clc1ccccc1/C=N/NC1=Nc2cccc3cccc1c23 | 0 | 0 | 0 | 0
COCCOC(=O)C1=C(C)N(Cc2ccccc2)C(=O)NC1c1cccc(OC)c1OC (stereo not drawn) | 1µM | 0 | ? | 0
CCCCC(CC)COC1(c2ccccc2)OC(=O)c2ccccc21 (stereo not drawn) | 8.3µM | - | 9.3µM | 0
Cc1cccc(C)c1NC(=O)CSc1nnc(C2CCCCC2)o1 | ? | 0 | 0 | 0
SMILES | Pf growth 96h | HCV inh | Pf growth 48h | AMA1 RON2 block
COC(=O)CN(C)C(=O)c1ccc(OC2CCN(S(=O)(=O)N(C)C)CC2)cc1 | ? | 0 | 0 | 0
Fc1ccc(-c2csc3ncnc(Cl)c23)cc1 | ? | 0 | 0.23µM | 0
Cc1cc(=O)oc2c3c(cc(OCC(=O)NC(Cc4ccc(Cl)cc4)C(=O)O)c12)OC(C)(C)CC3 (stereo not drawn) | ? | 0 | 0 | 0
COc1ccc([C@H]2C[C@@H](O)[C@H](n3cc(-c4ccc(F)cc4)nn3)CN2C(=O)C2CCCCC2)cc1 | - | - | - | 0
O=C(c1ccc(N2CCN(C3CC(=O)N(Cc4cccs4)C3=O)CC2)cc1)c1cccnc1 (stereo not drawn) | ? | 13µM | ? | 0
COc1cc(C(=O)N/N=C/c2ccc3c(c2)c2ccccc2n3C)ccc1O | 9.3µM | ? | 4.7µM | 0
COc1cc(CN2CCc3ccc(NC(=O)CCc4ccccc4OC)cc3C2)ccc1O | 0 | ? | 5.2µM | 0
Cn1c(COc2ccc([N+](=O)[O-])cc2)nnc1SCC(=O)NCC1CCCO1 (stereo not drawn) | ? | 0 | 0 | 0
CCC1SC2=NC(C)=C(C(=O)OC)C(c3cccs3)N2C1=O (stereo not drawn) | 0 | ? | 0 | 0
C=CCN1C(=O)NC(=O)/C(=C/C=C/c2ccccc2)C1=O | ? | 0 | 0 | 0
COc1ccc(Cl)cc1NC(=S)N(CCN1CCOCC1)C1CCN(C(C)=O)CC1 | ? | 0 | 0 | 0
COc1ccc2sc(NC(=O)CC(C)C)nc2c1 | ? | 0 | 0 | 0
